Test [1] in a line: qHTS RealTime-Glo MT Cell Viability Assay in HepG2 cells - 40 hour (AID 1224870). Further: nearly all actives have a fitted effect of over 50% in size. Put shortly: (§1)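 HepG2 cells (600/well) mixed with RealTime-Glo MT reagent, settled 5 h at 37 C/5% CO2 before compound addition. Nonlytic NanoLuc luminescence from viable-cell prosubstrate reduction read repeatedly during 40 h treatment at 37 C.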
In general terms: Quantitative high-throughput screening tests each substance at several concentrations.

A short description of test [2]: A CellTox Green Cytotoxicity Assay to monitor cytotoxicity in HEK293 cells - 40 hour (AID 1224871). Further: nearly all actives have a fitted effect of over 45% in size. Summed up: (§2)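 Fluorescence intensity, read at 0, 8, 16, 24, 32 and 40 h of compound treatment, reflected dye binding to DNA of dead HEK293 cells; compounds (23 nL, DMSO) were added 5 h after plating cells with reagent.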
A short description of test [3]: qHTS RealTime-Glo MT Cell Viability Assay in HepG2 cells - 8 hour (AID 1224873). Further: nearly all actives have a fitted effect of over 55% in size. Put shortly: as §1
Test [4] is described as follows: qHTS RealTime-Glo MT Cell Viability Assay in HepG2 cells - 32 hour (AID 1224877). Further: nearly all actives have a fitted effect of over 55% in size. Summed up:
(§3)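 Cells + NanoLuc/prosubstrate dispensed (600 cells/well) → 5 h at 37 C/5% CO2 → compounds in DMSO transferred → 40 h incubation at 37 C, luminescence read at 0, 8, 16, 24, 32, 40 h.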

The nature of test [5]: qHTS RealTime-Glo MT Cell Viability Assay in HEK293 cells - 0 hour (AID 1224880). Further: top concentration of the series differs between compounds; nearly all actives have a fitted effect of over 45% in size. Put shortly: (§4)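 Viable HEK293 cells reduce a cell-permeant prosubstrate; the product diffuses out and is consumed by NanoLuc in the medium to give light. Compounds went in after a 5 h incubation and plates were read over the treatment course.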
Test [6] can be described thus: A CellTox Green Cytotoxicity Assay to monitor cytotoxicity in HEK293 cells - 32 hour (AID 1224881). Further: nearly all actives have a fitted effect of over 40% in size. Put shortly: as §2
Test [7] can be described thus: A CellTox Green Cytotoxicity Assay to monitor cytotoxicity in HepG2 cells - 0 hour (AID 1224882). Further: nearly all actives have a fitted effect of over 35% in size. Put shortly: (§5)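 Using 1536-well format, dye-containing HepG2 suspension was seeded, allowed 5 h at 37 C/5% CO2, dosed by pintool with compounds, positive and negative controls, and imaged for fluorescence across 40 h.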
Test [8] in a line: A CellTox Green Cytotoxicity Assay to monitor cytotoxicity in HEK293 cells - 8 hour (AID 1224884). Further: nearly all actives have a fitted effect of over 35% in size. Further: potency means the concentration at half of the fitted maximal effect. Put shortly: as §2
Test [9] can be described thus: qHTS RealTime-Glo MT Cell Viability Assay in HepG2 cells - 16 hour (AID 1224885). Further: nearly all actives have a fitted effect of over 50% in size. Summed up:
as §3

Test [10] in a line: qHTS RealTime-Glo MT Cell Viability Assay in HEK293 cells - 8 hour (AID 1224887). Further: top concentration of the series differs between compounds; nearly all actives have a fitted effect of over 50% in size. Summed up:
as §4

Test [11] can be described thus: A CellTox Green Cytotoxicity Assay to monitor cytotoxicity in HEK293 cells - 16 hour (AID 1224888). Further: nearly all actives have a fitted effect of over 35% in size. Further: potency means the concentration at half of the fitted maximal effect. Summed up: as §2
Test [12] is described as follows: A CellTox Green Cytotoxicity Assay to monitor cytotoxicity in HEK293 cells - 24 hour (AID 1224875). Further: nearly all actives have a fitted effect of over 45% in size. Further: potency means the concentration at half of the fitted maximal effect. Summed up:
as §2

Test [13] in a line: A CellTox Green Cytotoxicity Assay to monitor cytotoxicity in HepG2 cells - 16 hour (AID 1224876). Further: nearly all actives have a fitted effect of over 45% in size. Put shortly: as §5
Test [14] in a line: A CellTox Green Cytotoxicity Assay to monitor cytotoxicity in HepG2 cells - 24 hour (AID 1224878). Further: nearly all actives have a fitted effect of over 45% in size. Summed up:
as §5

The nature of test [15]: A CellTox Green Cytotoxicity Assay to monitor cytotoxicity in HepG2 cells - 40 hour (AID 1224879). Further: nearly all actives have a fitted effect of over 40% in size. Summed up:
as §5

Test [16] is described as follows: A CellTox Green Cytotoxicity Assay to monitor cytotoxicity in HepG2 cells - 32 hour (AID 1224883). Further: nearly all actives have a fitted effect of over 50% in size. Summed up: as §5
Test [17] can be described thus: qHTS RealTime-Glo MT Cell Viability Assay in HEK293 cells - 24 hour (AID 1224886). Put shortly:
(§6)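 Tox21 10K qHTS, HEK293, 600 cells/well, RealTime-Glo reagent co-dispensed with cells; 5 h preincubation, compound by pintool, 37 C, luminescence at 0–40 h.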

A short description of test [18]: qHTS RealTime-Glo MT Cell Viability Assay in HepG2 cells - 0 hour (AID 1224889). Further: nearly all actives have a fitted effect of over 50% in size. Summed up:
as §3

The nature of test [19]: qHTS RealTime-Glo MT Cell Viability Assay in HEK293 cells - 16 hour (AID 1224872). Put shortly: as §6
Test [20] in a line: qHTS RealTime-Glo MT Cell Viability Assay in HEK293 cells - 40 hour (AID 1224874). Further: nearly all actives have a fitted effect of over 50% in size. Particulars: RealTime-Glo luminescence; max response: stronger effect = lower value. Summed up:
as §4

Values without a mark were called inactive. Results filed as inconclusive are left out. The source made the active and inactive calls. The call rests on the fitted dose curve; in most records, active means well fitted curve in the direction sought with a large enough effect in the repeat runs; inconclusive means weak or mixed curves; inactive means no such curve, though single readings can be large; an effect the other way counts as inactive or inconclusive.
On the % scale 0 is the no-effect control and ±100 the full control effect.

In the case of `CC1(C)SC(C)(C)SC(C)(C)S1`, the Potency entry in test [1], in test [2], in [4], in test [6], in test [7] and in test [8] was “inactive” throughout. The Potency result in [10] and in test [11] was “inactive” in each case. The call in test [3], in test [5] and in [9] was inactive.

In the case of `OCCN1C[C@H](O)[C@@H](O)[C@H](O)[C@H]1CO`, the Potency result in test [1], in test [2], in test [12], in test [13], in test [4] and in test [14] was “inactive” each time. Also, the Potency entry in [15], in [6], in [7], in test [16], in [8] and in test [17] was “inactive” throughout. In addition, the Potency result in test [10], in [11] and in test [18] was “inactive” each time. The call in [3] and in test [9] was inactive.

As for `NS(=O)(=O)c1cc2c(cc1C(F)(F)F)NC(Cc1ccccc1)NS2(=O)=O` (centres undefined), the Potency entry in test [1], in [2], in [12], in test [13], in [4] and in [14] was “inactive” in each case. Besides, the Potency entry in test [15], in test [6], in test [7], in test [16], in [8] and in [17] was “inactive” throughout. Further, the Potency entry in test [10], in test [11] and in test [18] was “inactive” each time. Moreover, the result in [3] was inactive.

In the case of `NC(=O)Nc1nc2ccccc2[nH]1`, the Potency entry in test [1], in test [19], in [13], in test [14], in [15] and in test [7] was “inactive” in each case. For the same compound, the Potency entry in test [16], in [8], in [17], in test [10] and in [18] was “inactive” each time. For the same compound, the max response in [20] was -25.5%. The outcome in [9] was inactive.

For `CCCC=O`, the Potency result in test [1], in test [2], in test [12], in [13], in test [4] and in test [14] was “inactive” throughout. For the same compound, the Potency entry in test [15], in test [6], in test [7], in test [16], in [8] and in test [17] was “inactive” throughout. Further, the Potency result in test [10], in test [11] and in test [18] was “inactive” throughout. Besides, the outcome in test [3] and in test [5] was inactive.

As for `NC(=O)CCCCC1CCSS1` (centres undefined), the Potency entry in test [1], in test [2], in test [12], in test [4], in test [14] and in [15] was “inactive” in each case. Also, the Potency result in test [6], in test [16], in [8], in test [17], in test [10] and in [11] was “inactive” each time. Further, the compound was called inactive in test [3] and in [5]. The max response in test [20] was 4.59%.

Consider `O=C(O)c1ccccc1S`, for which the Potency entry in [1], in test [19], in test [13], in test [14], in test [15] and in test [16] was “inactive” throughout. Moreover, the Potency result in test [17], in test [10] and in [18] was “inactive” in each case. Also, the result in [3], in test [5] and in test [9] was inactive. The max response in test [20] is -0.793%.

Take `CCN(CC)S(=O)(=O)c1ccc(C(=O)O)cc1`: the Potency result in [1], in [13], in [4], in test [14], in test [15] and in test [7] was “inactive” in each case. Besides, the Potency entry in test [16] and in [18] was “inactive” throughout. Moreover, the result in test [3] was inactive.

As to `[O-][N+](=Nc1ccccc1)c1ccccc1`, the Potency result in test [1], in [13], in [4], in [14], in [15] and in test [7] was “inactive” throughout. Further, the Potency result in [16], in test [8], in [17], in test [10] and in [11] was “inactive” throughout. Moreover, the outcome in [3], in test [5] and in [9] was inactive. In [20], the max response is -1.34%.

`NC(=O)c1ncn([C@@H]2O[C@H](CO)[C@@H](O)[C@H]2O)c1O`: the Potency result in test [1], in test [4], in [17], in test [10] and in test [18] was “inactive” each time. The outcome in test [3] and in test [5] was inactive. The max response in test [20] is 9.45%. The Potency was 19 µM (active) in [12], 23.9 µM (active) in test [8] and 19 µM (active) in test [11].

For the compound `NC(N)=NS(=O)(=O)c1ccc(N)cc1`, the Potency result in [1], in test [2], in [12], in test [13], in test [4] and in test [14] was “inactive” each time. Besides, the Potency result in test [15], in test [6], in [7], in test [16], in [8] and in [17] was “inactive” each time. The Potency entry in [10], in [11] and in test [18] was “inactive” each time. Also, the max response in test [20] is -4.08%. In addition, the outcome in test [5] and in [9] was inactive.

Turning to `CC(C)CCOC(=O)CC(C)C`, the Potency result in test [1], in test [19], in test [13], in test [4], in [14] and in test [15] was “inactive” in each case. Moreover, the Potency entry in test [16], in test [17] and in test [10] was “inactive” throughout. The compound was called inactive in test [3], in test [5] and in test [9]. Also, the max response in test [20] is 14.4%.

Consider `Cc1onc(-c2ccccc2)c1-c1ccc(S(N)(=O)=O)cc1`, for which the Potency result in test [1], in test [2], in test [12], in test [13], in test [4] and in [14] was “inactive” throughout. Besides, the Potency entry in test [15], in test [6], in test [7], in [16], in test [8] and in test [11] was “inactive” in each case. Further, the Potency entry in test [18] is “inactive”. The compound was called inactive in [9].

In the case of `CO`, the Potency entry in [1], in test [2], in [12], in test [13], in [14] and in test [15] was “inactive” throughout. Besides, the Potency result in test [6], in test [16], in test [8], in test [17], in test [10] and in test [11] was “inactive” each time. Further, the Potency result in [18] is “inactive”. Besides, the compound was classed as inactive in test [3], in [5] and in [9].

In the case of `O=[N+]([O-])c1ccc(Oc2ccc([N+](=O)[O-])cc2)cc1`, the Potency entry in [1], in [2], in test [12], in test [13], in test [4] and in test [14] was “inactive” throughout. Moreover, the Potency entry in test [15], in test [6], in [16], in test [8], in test [11] and in test [18] was “inactive” in each case. The result in [3], in test [5] and in [9] was inactive.

On to `CNC(=O)c1c(I)c(NC(=O)CCCCC(=O)Nc2c(I)c(C(=O)O)c(I)c(C(=O)NC)c2I)c(I)c(C(=O)O)c1I`, for which the Potency result in test [1], in test [2], in test [12], in test [13], in [4] and in test [14] was “inactive” in each case. The Potency entry in test [15], in [6], in [16], in test [8], in test [17] and in test [10] was “inactive” each time. For the same compound, the Potency result in [11] and in test [18] was “inactive” throughout. Also, the max response in test [20] was -0.381%. In addition, the result in [9] was inactive.

Source of the values: PubChem BioAssay (Tox21).
